PubChem BioAssay (NCATS)
Several values for one entry are separate records, joined by “and”; a condition that tells them apart may be missing. Equal entries are not always repeated. Inconclusive results are not listed. Some structures have more than one record in an assay (separate samples or runs), and their calls can disagree. Activity calls are given as the source filed them. Calls follow the shape of the dose curve; as a rule, active = well fitted curve in the direction sought with a large enough effect; inconclusive = small, poorly fitted or top-dose-only effect, or another doubt; inactive = no such curve, though single readings can be large; an effect the other way counts as inactive or inconclusive.

What was measured:
[1] = biological target: Glutathione peroxidase 1 (Homo sapiens) (UniProt P07203); assay: Primary qHTS Assay for Inhibitors of Recombinant Selenoprotein Glutathione Peroxidase 1 (GPX1) (AID 1845191); also: nearly all actives have a fitted effect of over 65% in size; also: potency is read from the fitted curve at half-maximal effect; as to activity, negative = inhibition: % is scaled to controls: 0 for no effect and ±100 for the full control effect
Glutathione peroxidase 1 (Homo sapiens), sequence (P07203 whole entry, looked up): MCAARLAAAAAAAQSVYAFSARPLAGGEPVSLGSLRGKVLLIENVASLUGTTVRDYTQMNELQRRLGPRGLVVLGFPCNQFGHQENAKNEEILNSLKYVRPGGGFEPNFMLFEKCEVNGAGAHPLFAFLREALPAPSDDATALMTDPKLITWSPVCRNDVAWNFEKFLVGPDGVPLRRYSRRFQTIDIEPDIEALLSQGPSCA
Summary of the method: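 Recombinant GPX1 (10 nM final) was preincubated with compound for 30 min at room temperature, then reacted with 1 mM GSH, 0.5 mM CHP, 0.5 mM NADPH and 100 nM glutathione reductase; NADPH fluorescence (340/450 nm) was read at 0 and 15 min.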

[2] = biological target: Phospholipid hydroperoxide glutathione peroxidase GPX4 (Homo sapiens) (UniProt P36969); assay: Primary qHTS Assay for Inhibitors of Recombinant Selenoprotein Glutathione Peroxidase 4 (GPX4) (AID 1845192); also: nearly all actives have a fitted effect of over 65% in size; also: potency is read from the fitted curve at half-maximal effect; as to activity change, negative = inhibition: series mostly up to about 50 µM; % is scaled to controls: 0 for no effect and ±100 for the full control effect
Phospholipid hydroperoxide glutathione peroxidase GPX4 (Homo sapiens), sequence (P36969 whole entry, looked up): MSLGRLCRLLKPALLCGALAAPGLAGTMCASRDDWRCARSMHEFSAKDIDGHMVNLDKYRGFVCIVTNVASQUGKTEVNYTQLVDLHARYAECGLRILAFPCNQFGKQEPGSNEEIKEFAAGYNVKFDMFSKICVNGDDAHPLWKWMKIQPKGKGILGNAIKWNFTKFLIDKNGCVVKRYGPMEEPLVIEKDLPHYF
Summary of the method: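 GR-coupled readout: 100 nM GR, 1 mM GSH, 0.5 mM NADPH; NADPH fluorescence (ex 340/em 450 nm) read at t=0 and after 15 min RT. GPX4 200 nM, preincubated 30 min with compound; substrate 0.5 mM CHP.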

[3] = biological target: Luciferin 4-monooxygenase (Photinus pyralis) (UniProt P08659); assay: Primary firefly luciferase (FLuc) qHTS assay for identification of artifact compounds. (AID 1845220); also: nearly all actives have a fitted effect of over 60% in size;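 as to activity change, negative = inhibition: series mostly up to about 54 µM; plate controls were DMSO vehicle for no effect and no enzyme for full effect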
Summary of the method: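 In this counter-screen for luciferase artifacts, test compounds met substrate (10 uM each luciferin and ATP) before 10 nM enzyme started the reaction. Light output was measured 5 min later.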

[4] = Primary fluorescence-based thiol-reactive (MSTI) qHTS assay for identification of artifact compounds. (AID 1845221); also: nearly all actives have a fitted effect of over 65% in size; also: potency is read from the fitted curve at half-maximal effect;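 as to activity change, negative = thiol reactive: series mostly up to about 54 µM; thiol-reactive compounds lower the probe fluorescence signal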
Summary of the method: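 In PBS pH 7.4 with 2% DMSO, each compound met 4 uM MSTI for one hour at ambient temperature, shielded from light, before fluorescence detection.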

[5] = tested on: Nanoluciferase (engineered Oplophorus gracilirostris luciferase); assay: Primary Nanoluciferase (NLuc) qHTS assay for identification of artifact compounds. (AID 1845222); also: potency is read from the fitted curve at half-maximal effect;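 as to activity, negative = inhibition: NLuc secreted into diluted conditioned medium of S16 cells; series mostly up to about 54 µM; 0% = DMSO and -100% = no enzyme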
Summary of the method: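 Using secreted nanoluciferase in S16 culture medium (0.22 um filtered, 1:55 dilution), compounds were preincubated 15 min at RT. Signal was generated with Nano-Glo reagent (1:100) over 5 min.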

[6] = Primary redox qHTS assay for identification of artifact compounds. (AID 1845223);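 also: 0% = DMSO and 100% = reference compound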
Summary of the method: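 Amplex Red (25 uM) and HRP (250 mU/mL) in HBSS, with compounds for 15 min, then 250 uM DTT for 30 min, room temperature, dark. Fluorescence 525/598 nm read; normalized to DMSO and 10 uM DA3003; Hill fit.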

CN1CCN(c2ccc(OC(F)(F)F)c(Nc3ncc4c(n3)-c3c(c(C(N)=O)nn3CCO)CC4)c2)CC1
inactive: Potency [1] | Potency [2] | Potency [3] | Potency [4] | Potency [5]

O=C(NCC1CCN(Cc2cccc(Cl)c2)CC1)[C@@H]1CCCN(c2ncnc3c2nc2n3CCCC2)C1
inactive: Potency [1] | Potency [2] | Potency [3] | Potency [4] | Potency [5]

COc1ccc(C#Cc2ccc(C(=O)N3CCC[C@@H](CO)C3)cc2)cc1
inactive: Potency [1] | Potency [2] | Potency [3] | Potency [4] | Potency [5]

COc1ccc2nccc(C(=O)CC[C@@H]3CCN(CC#Cc4cc(F)cc(F)c4F)C[C@@H]3C(=O)O)c2c1
inactive: Potency [1] | Potency [2] | Potency [3] | Potency [4] | Potency [5]

CCC/C=C\C=C/CCc1cc(O)c([C@@H]2O[C@H](CO)[C@@H](O)[C@H](O)[C@H]2O)c(O)c1C(=O)OC
inactive: Potency [1] | Potency [2] | Potency [3] | Potency [4] | Potency [5]

Cc1nc(Nc2ccc(F)cc2)nc(N2CCc3ccccc3C2C)c1C (stereo not drawn)
inactive: Potency [1] | Potency [2] | Potency [3] | Potency [4] | Potency [5]

C=C[C@@]1(C)C=C2C(=O)C(O)=C3[C@](C)(C(=O)O)CC[C@@H]4C[C@]34[C@]2(O)C(=O)C1
active: Potency [4] 13.1 µM
inactive: Potency [1] | Potency [2] | Potency [3] | Potency [5]

Nc1nc(NC2CC2)cc(-c2cccc(Cl)c2Cl)n1
inactive: Potency [1] | Potency [2] | Potency [3] | Potency [4] | Potency [5]

C=C(C)C(=O)O[C@H]1/C(C=O)=C\CC/C(CO)=C/[C@H]2OC(=O)C(=C)[C@@H]2[C@@H]1OC
active: Potency [4] 3.69 µM
inactive: Potency [1] | Potency [2] | Potency [3] | Potency [5]

CC(C)C[C@H](CO)Nc1nc(S[C@@H](C)c2ccccc2)nc2nc(N)sc12
inactive: Potency [1] | Potency [2] | Potency [3] | Potency [4] | Potency [5]

CC1(C)CC[C@]2(C(=O)O[C@@H]3O[C@H](CO)[C@@H](O)[C@H](O)[C@H]3O)CC[C@]3(C)C(=CCC4[C@@]5(C)CC[C@H](O[C@@H]6O[C@H](C(=O)O)[C@H](O)[C@H](O)[C@H]6O)C(C)(C)C5CC[C@]43C)[C@@H]2C1 (stereo partly drawn)
inactive: Potency [1] | Potency [2] | Potency [3] | Potency [4] | Potency [5]

CC(C)=CCC[C@](C)(O[C@@H]1O[C@H](CO[C@@H]2OC[C@@H](O)[C@H](O)[C@H]2O)[C@@H](O)[C@H](O)[C@H]1O)[C@H]1CC[C@]2(C)[C@@H]1[C@H](O)C[C@@H]1[C@@]3(C)CC[C@H](O[C@@H]4O[C@H](CO)[C@@H](O)[C@H](O)[C@H]4O)C(C)(C)[C@@H]3CC[C@]12C
inactive: Potency [1] | Potency [2] | Potency [3] | Potency [4] | Potency [5]

CCC[C@@]1(CCc2ccccc2)CC(O)=C([C@H](CC)c2cccc(NS(=O)(=O)c3ccc(C(F)(F)F)cn3)c2)C(=O)O1
inactive: Potency [1] | Potency [3] | Potency [4] | Potency [5]
inactive and 6.31 µM (active): Potency [2]

O=C(NCCCc1ccccc1)C1CCC(CNS(=O)(=O)c2cccc3nsnc23)CC1 (stereo not drawn)
inactive: Potency [1] | Potency [2] | Potency [3] | Potency [4] | Potency [5]

Cc1cc(F)c(C(=O)Nc2cccc(-c3nncn3C(C)C)n2)cc1-n1cnc(C2CC2)c1
inactive: Potency [1] | Potency [2] | Potency [3] | Potency [4] | Potency [5]

CC(C)(C)[C@H](NC(=O)c1ccc(N)c(Cl)c1)C(=O)N1CCC[C@H]1C(=O)N[C@H](C#N)CC(=O)O
inactive: Potency [1] | Potency [2] | Potency [3] | Potency [4] | Potency [5]

CC1OC(OC2C(O)COC(O[C@@H]3[C@@H](O)[C@@H](O)[C@H](OC4C(OC(=O)[C@]56CCC(C)(C)CC5C5=CCC7[C@@]8(C)C[C@H](O)[C@H](OC9OC(CO)C(O)C(O)C9O)[C@@](C)(CO)C8[C@H](O)C[C@@]7(C)[C@]5(C)CC6)OCC(O)C4O)O[C@H]3C)C2O)C(O)C(O)C1O (stereo partly drawn)
inactive: activity, negative = inhibition [1] -4.86% [at 9.52 µM] | activity change, negative = inhibition [2] -9.45% [at 9.73 µM] | activity change, negative = inhibition [3] -14.3% [at 11.6 µM] | activity change, negative = thiol reactive [4] 417% [at 11.5 µM] | activity, negative = inhibition [5] -5.56% [at 11.6 µM]

C[C@@H]1O[C@@H](O[C@H]2[C@H](OC(=O)[C@]34CCC(C)(C)C[C@H]3C3=CCC5[C@@]6(C)C[C@H](O)[C@H](O[C@@H]7O[C@H](C(=O)O)[C@@H](O)[C@H](O)[C@H]7O)[C@@](C)(CO)C6[C@H](O)C[C@@]5(C)[C@]3(C)C[C@H]4O)O[C@@H](CO)[C@@H]2O)[C@H](O)[C@H](O)[C@H]1O[C@@H]1OC[C@@H](O)[C@H](O[C@H]2OC[C@](O)(CO)[C@H]2O)[C@H]1O (stereo partly drawn)
inactive: outcome [1] inactive [at 9.52 µM] | outcome [2] inactive [at 9.73 µM] | outcome [3] inactive [at 11.6 µM] | activity change, negative = thiol reactive [4] 391% [at 11.5 µM] | activity, negative = inhibition [5] 1.66% [at 11.6 µM]

C[C@]12CC[C@@H]3c4ccc(O)c(O)c4CC[C@H]3[C@@H]1CCC2=O
active: Potency [4] 0.947 µM
inactive: Potency [1] | Potency [2] | Potency [3] | Potency [5]

C=C1C(OC2OC(CO)C(O)C(O)C2O)CC2C(C)(C)C(O)CCC2(C)C1CC/C(C)=C\COC(=O)CC(=O)O (stereo not drawn)
inactive: Potency [1] | Potency [2] | Potency [3] | Potency [4] | Potency [5]

C=C1/C(=C/C=C2\CCC[C@]3(C)[C@@H]([C@H](C)CC[C@@H](O)C(C)(C)O)CC[C@@H]23)C[C@@H](O)C[C@@H]1O
inactive: Potency [1] | Potency [2] | Potency [3] | Potency [4] | Potency [5]

Cc1cc2c(c(=O)o1)C=C1CC[C@H]([C@H](C)Cn3cnc(=N)c4[nH]cnc43)C[C@@H]1O2
inactive: Potency [1] | Potency [2] | Potency [3] | Potency [4] | Potency [5]

CN1CCN(c2ccc(-c3cccc(CN4CCOCC4)c3)cc2NC(=O)c2c[nH]c(=O)cc2C(F)(F)F)CC1
inactive: Potency [1] | Potency [2] | Potency [3] | Potency [4] | Potency [5]

C=C(COC(=O)C(O)C(O)CN)C12OC1C1(C)C(=CC2=O)C(O)C(O)CC1C (stereo not drawn)
inactive: Potency [1] | Potency [2] | Potency [3] | Potency [4] | Potency [5]

C[C@@H]1O[C@@H](O[C@H]2CC[C@@]3(C)C(CC[C@]4(C)C3CC=C3[C@@H]5CC(C)(C)CC[C@]5(C(=O)O[C@@H]5O[C@H](CO)[C@@H](O)[C@H](O)[C@H]5O)CC[C@]34C)[C@]2(C)CO)[C@H](O)[C@H](O[C@@H]2O[C@H](CO)[C@@H](O)[C@H](O)[C@H]2O)[C@H]1O (stereo partly drawn)
inactive: Potency [1] | Potency [2] | outcome [3] inactive [at 11.6 µM] | activity change, negative = thiol reactive [4] 278% [at 11.5 µM] | activity, negative = inhibition [5] 2.95% [at 11.6 µM]

CCc1c[nH]c2ncnc(N3CC[C@](N)(CNC(=O)c4ccc(F)cc4F)C3)c12
inactive: Potency [1] | Potency [2] | Potency [3] | Potency [4] | Potency [5]

COC(=O)CC1OC(C)C2=C(O)c3c(O)cccc3C(=O)C23OC13 (stereo not drawn)
inactive: Potency [1] | Potency [2] | Potency [3] | Potency [5]
active: Potency [4] 3.29 µM

O=C(c1ccc(OC(F)F)c(C#Cc2ccccn2)c1)N1Cc2cccnc2C1
inactive: Potency [1] | Potency [2] | Potency [3] | Potency [4] | Potency [5]

C=C(C)C1=C[C@@]2(C)C(=CC1=O)CC[C@@H](O)[C@@H]2C
inactive: Potency [1] | Potency [2] | Potency [3] | Potency [4] | Potency [5]

COc1ccc(NC(=O)c2ccc(-c3ccc(-c4nnc(C)o4)cc3C)cc2)cc1N1CCN(C)CC1
active: Potency [5] 1.51 µM
inactive: Potency [1] | Potency [2] | Potency [3] | Potency [4]

CC[C@@H](C)Nc1cc(C(=O)NC2CC3CC[C@@H](C2)N3c2ccc(C(=O)C3CC3)cn2)c(C)cc1C(N)=O (stereo partly drawn)
active: Potency [1] 16.3 µM | Potency [2] 2.55 µM
inactive: Potency [3] | Potency [4] | Potency [5]

CN(C)C(=O)C(=O)c1cn(C)c2cc(Cl)c(C(=O)N3CCC(Cc4ccc(F)cc4)CC3)cc12
inactive: Potency [1] | Potency [2] | Potency [3] | Potency [4] | Potency [5]

COc1cc(CN(CCN)C(=O)c2cccs2)ccc1OCc1ccccc1
inactive: Potency [1] | Potency [2] | Potency [3] | Potency [4] | Potency [5]

COc1cc2c(cc1NS(=O)(=O)c1ccc(Br)cc1C)n(C)c(=O)n2C
inactive: Potency [1] | Potency [2] | Potency [3] | Potency [4] | Potency [5]

CCc1cccc(CC)c1-n1c(C=C(C)C)c(C(=O)N2CCNCC2)cc(-c2nc(-c3ccc(C(F)(F)F)cc3)cs2)c1=O
inactive: Potency [1] | Potency [2] | Potency [3] | Potency [4] | Potency [5]

C/C1=C\[C@@H](C)C[C@@H](C)[C@@H](Cc2cnco2)OC(=O)/C(C)=C/[C@@H](C)C[C@@H](C)[C@@H](Cc2cnco2)OC1=O
inactive: Potency [1] | Potency [2] | Potency [3] | Potency [4] | Potency [5] | Potency [6]

CC#C[C@@H](CC(=O)O)c1ccc(OCc2ccc(CN3CCC4(C=Cc5ccccc54)CC3)s2)cc1
inactive: Potency [1] | Potency [2] | Potency [3] | Potency [4] | Potency [5] | Potency [6]

C1=C/COCc2cc(ccc2OCCN2CCCC2)Nc2nccc(n2)-c2cccc(c2)COC/1
inactive: Potency [1] | Potency [2] | Potency [3] | Potency [4] | Potency [5]

C=CC(=O)Nc1cccc(Nc2nc(Nc3ccc(OCCOC)cc3)ncc2F)c1
active: Potency [4] 4.74 µM
inactive: Potency [1] | Potency [2] | Potency [3] | Potency [5]

C=C1CCC2C(C)(C)CCCC2(C)C1CC/C(C)=C\CO (stereo not drawn)
inactive: Potency [1] | Potency [2] | Potency [3] | Potency [4] | Potency [5] | Potency [6]

C[C@@H]1O[C@@H](O[C@H]2[C@H](O[C@H]3CC[C@@]4(C)C(CC[C@]5(C)C4C=C[C@]46OC[C@@]7(CCC(C)(C)C[C@H]74)[C@@H](O[C@@H]4O[C@@H](C)[C@H](O)[C@@H](O)[C@H]4O)C[C@]65C)[C@]3(C)CO)O[C@H](CO)[C@@H](O)[C@@H]2O[C@@H]2O[C@H](CO)[C@@H](O)[C@H](O)[C@H]2O)[C@H](O)[C@H](O)[C@H]1O (stereo partly drawn)
inactive: Potency [1] | Potency [2] | outcome [3] inactive [at 11.6 µM] | activity change, negative = thiol reactive [4] 75.2% [at 11.5 µM] | activity, negative = inhibition [5] 3.17% [at 11.6 µM]
